High-throughput results (PubChem)
Sampled rows, rich in hits. Any-hit rate of the full collection: about 12%.
ROMK primary = ROMK potassium channel modulators, primary screen, cell-based, thallium flux, MLSMR library. 2% of 130,000 active. AID 1918, 2009. Tet-inducible ROMK, thallium flux fluorescence; actives lie on both sides. B-score at 10 µM. ATP-sensitive inward rectifier potassium channel 1 (Homo sapiens), P48048;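 active means signal ratio slope over the read window, or its plate-corrected B-score, at least 3 SD from the plate mean, either direction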;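 further: B-score of the F/F0 ratio slope over 7 to 12 s after thallium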
Insulin prom inh = inhibitors of insulin promoter-driven GFP, primary screen, imaging, TRM-6 cells (human fetal islet line), eGFP reporter, cell count. 0.9% of 130,000 active. inhibition, % at 2 µM. reporter expression induced with tamoxifen. AID 1273, 2008;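 active means inhibition above the mean plus 3 SD, with well images judged a real hit on visual review, cut at about 60% in these data, passing the limit was not always enough; inconclusive means inhibition over the cutoff but images rejected on review; inactive means inhibition not above the cutoff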
WT yeast gro inh = growth inhibition of WT strain, primary screen, mitochondrial fusion inhibitor project, WT and mutant strains, chemical genetic; mitochondrial fusion phenotypic screen; inhibition, % at 10 µM; 2.1% of 190,000 active; in the data active means inhibition above about 58%; tested in S. cerevisiae
Ins promoter up = insulin promoter activators in MIN6 cells, imaging, high-content screening, mouse beta cells; MIN6 insulin promoter-GFP reporter; hits give high values; z-score at 5 µM; 0.3% of 190,000 active; AID 1625, 2009;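 active means z-score above 3 at 5 µM with at least 500 cells counted in the well; inconclusive means wells under 500 cells, flagged as cytotoxic or low count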
Cl transport mod = KCC2 cotransporter modulators, thallium flux, primary screen, cell-based, HEK293 KCC2, FluoZin-2 fluorescence, MLSMR; KCC2 cells, thallium flux FluoZin-2 fluorescence; B-score of Tl+ flux slope (higher = more flux/activation; lower = inhibition) at 10 µM; 2.2% of 190,000 active; AID 1456, 2008;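 active means thallium flux slope and its plate-corrected score both differing from the plate sample mean at a set confidence after two filtering rounds, in either direction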;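 further: slope of fluorescence scaled to starting intensity during 10 to 20 s after thallium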
L major viab = Leishmania major promastigote growth inhibition, primary screen; Leishmania major promastigotes, resazurin fluorescence viability; inhibition, % at 10 µM; 9% of 200,000 active; in the data active means inhibition above about 50%;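 further: promastigotes grown with compound for 44 hours at 28 °C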
KCC2 secondary = KCC2 modulators in sodium-free buffer, confirmation, cell-based, HEK293 KCC2, thallium flux, secondary assay; shares compounds with Cl transport mod; FluoZin2 fluorescence; hits give high values; normalised thallium flux (F/F0 slope) at 10 µM; 15% of 3,700 active;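 active means thallium flux slope above the same plate's solvent-only control mean plus 3 SD; inconclusive means the two replicate wells disagree; inactive means no significant difference from solvent-only control wells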
KCC2 bumet counter = thallium flux persisting under bumetanide in KCC2 cells, confirmation, counter-screen for KCC2 modulator project, cell-based, HEK293 KCC2, FluoZin2, secondary assay 3 | normalized thallium flux at 10 µM | HEK293-KCC2 + bumetanide/ouabain; hits give high values | AID 1714, 2009 | 49% of 3,700 active | shares compounds with Cl transport mod;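 active means thallium entry rate above the same plate's blocked-transporter control wells by more than 3 SD; inconclusive means the two repeat wells disagree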;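 further: raw slope of fluorescence over initial fluorescence between 10 and 20 s after thallium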
KCC2 sec2 = KCC2 modulators without ouabain present, confirmation, cell-based, HEK293 KCC2, thallium flux, FluoZin2, secondary assay 2. 23% of 3,700 active. thallium flux FluoZin2 fluorescence; actives lie on both sides; F/F0 rise rate, 10–20 s post-thallium. shares compounds with Cl transport mod. normalized thallium flux at 10 µM. AID 1715, 2009;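 active means thallium flux slope more than 3 SD above or below the plate's solvent-only control mean, mostly below; inconclusive means the two repeat wells disagreed; inactive means no significant shift from solvent-only controls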;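 further: raw slope with 0.1% DMSO as baseline and bumetanide as block control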
HEK293 Tl flux = thallium flux modulation in parental HEK cells, confirmation, counter-screen for KCC2 modulator project, cell-based, counterscreen 1; 46% of 3,700 active; HEK293 parental cells, thallium flux FluoZin2, ouabain; baseline-ratio fluorescence slope, 10–20 s after thallium; shares compounds with Cl transport mod; thallium flux rate (normalised fluorescence) at 10 µM;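 active means thallium flux rate significantly above the same plate's solvent-only control wells, beyond their mean plus 3 SD; inconclusive means the two replicate wells gave conflicting results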
KCC2 ouabain = KCC2 inhibitors and activators, ouabain retest, confirmation, HEK-KCC2 cells. 48% of 3,700 active. HEK293-KCC2, thallium flux FluoZin2 fluorescence; bidirectional: low = inhibitor, high = activator. shares compounds with Cl transport mod. AID 1717, 2009. raw Tl+ flux slope (below DMSO = inhibition, above = activation) at 10 µM;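 active means thallium flux slope beyond 3 SD from same-plate DMSO control mean in most replicates, usually higher, sometimes lower; inconclusive means repeat tests gave conflicting results; inactive means no significant difference from controls in most replicates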;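 further: slope of initial-normalized fluorescence between seconds 10 and 20 after thallium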
HEK counter2 = native HEK Tl+ uptake effects, second counter-screen – HEK cells, counterscreen 2, counter-screen for KCC2 modulator project, confirmation; shares compounds with Cl transport mod; HEK293 parental, thallium flux FluoZin-2 fluorescence slope; thallium flux slope at 10 µM; 33% of 3,700 active;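 active means thallium flux slope above the same plate's solvent-control mean plus 3 SD in both duplicate wells; inconclusive means duplicate wells that disagreed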;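 further: run without ouabain in cells lacking the KCC2 cotransporter; slope of fluorescence scaled to its starting value between 10 and 20 s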
Active calls of the source: *; ? = inconclusive; . = no result given.

SMILES	ROMK primary	Insulin prom inh	WT yeast gro inh	Ins promoter up	Cl transport mod	L major viab	KCC2 secondary	KCC2 bumet counter	KCC2 sec2	HEK293 Tl flux	KCC2 ouabain	HEK counter2
CN(C)CCCNc1ccc(S(N)(=O)=O)cc1[N+](=O)[O-]	0.002	8	-15	0.04	2.8*	-6	0.01	0.0058	0.033	0.0088	0.02	0.011
S=c1[nH]nc(COc2ccc(Cl)cc2)o1	.	-15	-18	1.7	-6.1*	-7	0.0072	?	0.022*	0.0081	?	0.011
COCCNC(=O)C(=O)N/N=C/c1cccs1	.	.	5	-0.42	.	-7	.	.	.	.	.	.
Cc1ccc(/C=C2\S/C(=N/S(=O)(=O)c3cccs3)NC2=O)cc1	.	.	.	0.19	5.7*	.	0.0067	0.016*	0.03	0.014*	?	0.016*
COCCn1c(SCC(=O)NCc2ccco2)nc2cccnc21	.	0	-2	0.45	0.19	19	.	.	.	.	.	.
O=c1cc(/N=C/c2coc3cc(Br)ccc3c2=O)[nH]c(=S)[nH]1	.	.	.	2.1	9.5*	.	0.014*	0.045*	0.034	0.0089*	0.026	0.011
Cn1c(-c2ccc(F)cc2)cnc1NCc1ccccc1	-1.3	-21	-9	.	-0.13	28	.	.	.	.	.	.
COc1ccc(-c2cc(C(=O)N3CCN(Cc4ccccc4)CC3)no2)cc1OC	.	.	18	1.1	-3.4*	-7	0.017	?	0.022*	0.0077	0.014	0.01
C/C(=N\NC(=O)c1cc([N+](=O)[O-])cc([N+](=O)[O-])c1)c1ccco1	1.7	.	-2	0.1	38*	-1	0.03*	0.075*	?	0.038*	0.055*	0.017*
CN(C)c1ccc(NC(=O)c2sc(SCC(=O)Nc3nccs3)nc2N)cc1	-0.15	.	19	.	14*	9	0.0061	0.013*	0.034	0.012*	?	0.014*
COc1ccc(OC)c(CN2CCN(c3ccccc3OC)CC2)c1	.	-15	17	0.18	8.8*	1	0.0058	0.0051	0.031	0.0081	0.019	0.011
CCCn1c(N)c(C(=O)CSc2nc3ccccc3c(=O)n2Cc2ccccc2)c(=O)[nH]c1=O	-0.011	-22	-4	-0.54	40*	30	0.016*	0.08*	0.028	0.026*	0.054*	0.012*
O=C(Nc1ccc(O)c(C(=O)O)c1)Oc1ccccc1	.	.	.	-0.02	0.21	.	.	.	.	.	.	.
Cc1nnc(SCC(=O)Nc2nc(C(C)(C)C)cs2)s1	-1.2	9	-2	-0.25	-0.2	3	.	.	.	.	.	.
